# Bioassay records deposited in PubChem BioAssay by National Center for Advancing Translational Sciences (NCATS).
# CHX counter – Cycloheximide Counterscreen for Small Molecule Inhibitors of Shiga Toxin. cell reporter, cycloheximide protein synthesis inhibition counterscreen. max response, %. 12% of 300,000 active. AID 2314, 2010; in the data active means max response mostly above about 13%, no sharp cut-off; inactive means mostly below about 14%; further: read at 38.3 µM for the half of the compounds with a filed dose; 0% is about no effect
# LmPK inhibitor – qHTS Assay for Inhibitors of Leishmania Mexicana Pyruvate Kinase (LmPK); Q27686; Potency, µM (titrated, usually from 57.5 µM), inactives show at the top dose activity change, negative = inhibition, hits mostly inhibitors; 0.37% of 290,000 active; purified LmPK, Kinase-Glo ATP luminescence, 1 h; further: potency means the concentration at half of the fitted maximal effect; on the % scale 0 is the no-effect control and ±100 the full control effect
#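 Purified LmPK (0.1 nM) converted ADP (0.1 mM) to ATP with PEP (0.5 mM) in imidazole buffer pH 7.2 with KCl and MgCl2, 1 h at room temperature. ATP was read by Kinase-Glo luminescence; data normalized to uninhibited and no-enzyme controls.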
# Shiga inhibitor – A qHTS for Small Molecule Inhibitors of Shiga Toxin | Vero cells, Shiga toxin protein synthesis inhibition reporter | inhibition, % at 38.7 µM | 9.2% of 290,000 active | AID 2315, 2010; in the data active means inhibition mostly above about 28%, no sharp cut-off; inactive means mostly below about 43%; further: 0% is about no effect
# Giardia FBPA inh – qHTS Assay for Inhibitors of Fructose-1,6-bisphosphate Aldolase from Giardia Lamblia. A8B2U2. purified Giardia FBPA. Potency, µM (titrated, usually from 59.6 µM), for inactives: at the highest dose activity, negative = inhibition, actives largely listed as inhibitors. 0.71% of 290,000 active; further: potency means the concentration at half of the fitted maximal effect; on the % scale 0 is the no-effect control and ±100 the full control effect; nearly all actives have a fitted effect of over 55% in size
# Target sequence (A8B2U2 whole entry, looked up): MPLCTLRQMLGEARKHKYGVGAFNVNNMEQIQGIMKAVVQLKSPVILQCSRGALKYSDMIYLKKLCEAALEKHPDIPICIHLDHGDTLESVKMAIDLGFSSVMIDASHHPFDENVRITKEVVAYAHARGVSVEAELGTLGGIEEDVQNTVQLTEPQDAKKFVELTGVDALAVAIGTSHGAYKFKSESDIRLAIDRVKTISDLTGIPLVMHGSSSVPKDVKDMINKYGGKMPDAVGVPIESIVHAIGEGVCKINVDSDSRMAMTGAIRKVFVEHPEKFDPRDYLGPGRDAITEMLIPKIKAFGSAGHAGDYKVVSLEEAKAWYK
#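 40 nM FBPA preincubated 10 min at RT with compound (up to 57.5 uM final), then substrate plus GAPDH/TPI/NAD/arsenate coupling and diaphorase/resazurin added. Fluorescence read after 20 min at RT, 525/598 nm.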
# RE007 growth inh – qHTS Assay for Inhibitors of the HIV-1 protein Vpr; S. pombe RE007 Vpr strain, BacTiter-Glo ATP luminescence, 24 h; Potency, µM (doses to about 92.2 µM), for the others: top-dose activity change, negative = less growth, hits mostly inhibitors; 0.21% of 360,000 active; AID 651644, 2012; active means well fitted falling curve with a large enough effect; inconclusive means small, poorly fitted or top-dose-only effect; inactive means no such curve, though single readings can be large or run the other way; further: potency means the concentration at half of the fitted maximal effect; on the % scale 0 is the no-effect control and ±100 the full control effect; nearly all actives have a fitted effect of over 50% in size
#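 Fission yeast strain RE007, carrying one chromosomally integrated HIV-1 vpr copy, was seeded at OD 0.01 in PMG+AL medium with 23 nL pinned compound. After 24 h at 30 °C and 99% humidity, viability was read by BacTiter-Glo luminescence.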
# TbPYK inhibitor – qHTS of Trypanosoma Brucei Inhibitors; Potency, µM (highest dose often 76.8 µM), without a hit: at the highest dose activity, negative = inhibition, hits mostly inhibitors; pyruvate kinase (Trypanosoma brucei), Q57TT1; TbPYK enzyme, Kinase-Glo Plus ATP luminescence, 45 min; 0.12% of 410,000 active; further: potency means the concentration at half of the fitted maximal effect; on the % scale 0 is the no-effect control and ±100 the full control effect; nearly all actives have a fitted effect of over 50% in size
#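 Luminescent Kinase-Glo Plus end-point after 45 min room-temperature reaction of T. brucei pyruvate kinase started with 130 uM ADP (final). Buffer TEA 50 mM pH 7.2 with KCl, MgCl2, BSA, Tween-20; titration-based qHTS with fitted concentration-effect curves.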
# Active calls of the source: *; u = inconclusive; x = no result shown; + = active, no number; [ ] = another dose, or the depositor's remark. Shown is part of a subset that was picked to be rich in hits. Unless noted, the call rests on the fitted dose curve; in most records, active means well fitted curve in the direction sought with a large enough effect; inconclusive means small, poorly fitted or top-dose-only effect, or another doubt; inactive means no such curve, though single readings can be large; an effect the other way counts as inactive or inconclusive.
SMILES,CHX counter,LmPK inhibitor,Shiga inhibitor,Giardia FBPA inh,RE007 growth inh,TbPYK inhibitor
CCOCCCNC(=S)NCCc1ccccc1,43*,-1%,108*,2%,11%,-9%
Cc1ccc(Nc2nc(N)nc(COC(=O)c3ccc(Br)o3)n2)cc1,x,x,x,x,0%,0%
COc1ccc(OCC(=O)NC(=S)NNC(=O)COc2ccc(Br)cc2Cl)cc1,2,0%,15,-16%,-23%,u
COc1cc(C(=O)Nc2ccc(N(C)C)cc2)c([N+](=O)[O-])cc1OC,41*,-8%,107*,-2%,1%,-6%
O=C(c1ccc(=O)[nH]n1)N1CCc2ccccc2C1,6,3%,20,0%,10%,-2%
CN(C(=O)c1ccc(Br)o1)C1CCCCC1,33*,-3%,67*,-7%,2%,1%
Cc1nc(-c2ccccn2)sc1C(=O)Nc1ccc(F)cc1F,31*,5%,59*,-1%,-8%,3%
Cc1nc(-c2cccc(NC(=O)c3ccco3)c2)cs1,27*,-5%,45,x,-23%,-2%
Cc1ccc(S(=O)(=O)N2CCOCC2)cc1C(=O)NCCN1C(=O)S/C(=C\c2ccccc2Cl)C1=O,-3,0%,16,-1%,-20%,-5%
COc1ccc(C(=O)O/N=C(\N)c2ccccc2Cl)cc1OC,33*,2%,159*,-2%,16%,-14%
Cc1nnc(SCc2cccc3ccccc23)s1,52*,4%,71*,6%,14%,4%
CC(C)(C)c1nn(-c2ccccc2)c2[nH]c(=O)c(CNCc3ccco3)cc12,12,8%,18,-7%,13%,2%
S=C(NCC1CCCO1)c1ccc(Br)cc1 (configuration not stated),3,-8%,20,1%,-10%,-26%
CC(C)CCC(O)(c1ccccc1)C(CN1CCOCC1)c1ccccc1 (configuration not stated),-2,-1%,-8,6%,14%,0%
O=C(Nc1ccc2c(c1)OCCO2)c1cccc(Cl)c1,44*,1%,x,-1%,-6%,-6%
Cc1ccc(-n2c3nc(=O)[nH]c(=O)c-3cc3c(C)nn(-c4ccccc4)c32)cc1Cl,x,x,x,x,x,3%
CCOC(=O)N1CCN(CCC(=O)c2ccc(Br)cc2)CC1,9,-3%,33,-26%,35µM*,1%
CN1CCCCC1c1ccc(-c2cccnc2)nc1 (configuration not stated),16*,-4%,-9,u,0%,2%
COc1ccc(C2CC(=O)Oc3c(C(CCN4CCOCC4)c4ccc5c(c4)OCO5)c(OC)cc(OC)c32)cc1 (configuration not stated),-7,x,-8,-12%,x,x
Cc1ccc(CN(C)C(=O)c2ccccc2NC(=O)c2ccccc2)o1,x,x,x,x,-7%,1%
O=C(CCS(=O)(=O)c1ccccc1)Nc1ccc(Cl)cn1,24*,-6%,61*,5%,13%,2%
CN(Cc1ccccc1)C(=O)[C@@H]1CCCN1C(=O)OC(C)(C)C,x,x,x,x,8%,-15%
CC1=C(C(=O)N(C)C)CC(CC(=O)NCc2cccc3ccccc23)C(=O)N1CCCN1CCCC1=O (configuration not stated),x,x,x,x,21%,-6%
COc1ccccc1OCCN1C(=O)S/C(=C\c2ccco2)C1=O,7,3%,32,-12%,u,-2%
COc1ccc(N2C(=O)[C@@H]3[C@H](C2=O)[C@H](C(=O)c2ccc(OC(C)=O)cc2)N2N=CC=C[C@@H]32)cc1,14*,2%,38*,u,x,x
SMILES,CHX counter,LmPK inhibitor,Shiga inhibitor,Giardia FBPA inh,RE007 growth inh,TbPYK inhibitor
CCc1sc(C(=O)N2CCc3ccccc32)cc1C,66*,25µM*,102*,-6%,-25%,-10%
COC1OC2COC(c3ccccc3)OC2C(O)C1O (configuration not stated),x,x,x,11%,x,x
C/C(=N\NC(=S)Nc1ccc(C)cc1)c1cccc(N)c1,17,3%,54*,-1%,2%,-2%
N/C(=N\OC(=O)C(c1ccccc1)c1ccccc1)c1cccnc1,22,0%,-6,-2%,16%,-17%
O=C(NC(=S)Nc1ccc(CN2CCCCC2)cc1)c1ccco1,11,2%,32,-30%,-1%,-1%
O=P(c1ccccc1)(c1ccccc1)c1cc(S(=O)(=O)O)ccc1O,-3,0%,15,-26%,1%,-9%
FC(F)(F)c1cccc(-c2noc(-c3cc(-c4ccccc4)c(C(F)(F)F)s3)n2)c1,-4,x,5,-2%,x,x
CCOC(=O)c1sc(Nc2ccccc2Cl)nc1C,42*,-5%,88*,5%,-15%,6%
N#C/C(=N\Nc1ccc(F)cc1)C(=N)N1CCCCCC1,27*,-1%,58*,-13%,-12%,1%
N#Cc1c(N2CCCC2)nsc1-c1ccccc1,52*,1%,102*,10%,-15%,5%
Nc1ccc(-c2nc3ccc(N)cc3o2)cc1,39*,-17%,35,-9%,-22%,-24%
CCOC(=O)[C@]12CCC=C1N(Cc1cccc3ccccc13)C(=O)[C@H](CC(=O)NCCCOC)C2,x,x,x,x,-9%,-4%
Cc1ccc(N/N=C(\C#N)C(=N)N2CCCCCC2)cc1,37*,-1%[11.5 µM],94*,3%,6%,2%
COc1ccc(C(=O)Nc2nc3ccccc3c(=O)[nH]2)cc1,44*,-1%,82*,-1%,-5%,-2%
CC1=C(C(=O)Nc2ccc(CC(=O)NCc3ccccc3C)cc2)SCCO1,22*,-4%,55*,x,-3%,5%
O=C(/C=C/c1ccco1)N1CCN(c2ncccn2)CC1,19*,-4%,92*,-1%,-9%,-8%
CC(=O)c1ccc(NC(=O)C(C)OC(=O)c2cccc(-n3cnnn3)c2)cc1 (configuration not stated),x,x,x,x,22%,-5%
Nc1ccc(Cc2ccccn2)cc1,1,5%,13,0%,3%,2%
COc1ccc(Cc2c(C3CCCCC3)nc3c(Cl)cc(C(F)(F)F)cn23)c(C)c1,x,x,x,x,-19%,-7%
COc1ccc(-c2cnc(N)n2CC2CCCO2)cc1 (configuration not stated),22*,-10%,65,u,-5%,-5%
O=[N+]([O-])c1cccc(-c2ccc3nnc(SCc4cccnc4)n3n2)c1,x,x,x,x,1%,3%
Cc1ccc(O)c(NC(=O)c2cc(-c3ccccc3Cl)on2)c1,34*,-7%,78*,12%,-3%,1%
COc1ccc(OCC(=O)Nc2ccccc2C(=O)NC2CC2)cc1,x,x,x,x,5%,-6%
C#CCn1c(=NC(=O)c2cc(Cl)sc2Cl)sc2cc(S(N)(=O)=O)ccc21,13,1%,36,-4%,11%,1%
Cc1cc(C)c(-c2nc3ccccc3s2)[nH]1,32*,-6%,96*,-25%,u,-27%
Cc1ccc(-n2[nH]c(C)c(C=Nc3cc(C)ccn3)c2=O)cc1,8,-20%,-3,-6%,28µM*,5%
COc1ccccc1CNC(=O)c1c[nH]c2ccc(S(=O)(=O)Nc3cc(C)cc(C)c3)cc2c1=O,x,x,x,x,x,0%
